Experiment in all cases: DAPPL (digital affinity profiling via proximity ligation, sequencing); 10 mM Tris-HCl pH 7.5, 50 mM NaCl, 1 mM DTT, 4% glycerol, room temperature, 30 min; GST-TFs on glutathione beads, 16-mer random dsDNA library, 0.1% formaldehyde crosslink after washing; high values mean tight binding
The target in test [1] is T1, FEV (Homo sapiens, UniProt Q99581 1-238).
T1 sequence: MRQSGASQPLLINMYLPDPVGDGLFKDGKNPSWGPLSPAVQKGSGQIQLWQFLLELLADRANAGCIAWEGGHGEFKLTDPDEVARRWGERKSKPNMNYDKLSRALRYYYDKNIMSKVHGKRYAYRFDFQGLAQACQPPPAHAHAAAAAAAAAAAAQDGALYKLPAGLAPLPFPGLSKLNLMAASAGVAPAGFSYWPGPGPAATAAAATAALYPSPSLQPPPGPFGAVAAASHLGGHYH
The following applies: protein: recombinant; tags: N-terminal GST; dsDNA, one strand shown. The gist of the method: (§1)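 Pools were built from human transcription factors expressed in yeast as GST fusions, captured on glutathione beads and DNA-barcoded, along with a tag-only sample. Incubation with 200 nmole of a 16-mer random double-stranded DNA library lasted 30 min at room temperature in Tris/NaCl/DTT/glycerol buffer, and was followed by washing, 0.1% formaldehyde crosslinking, proximity ligation, PCR amplification and Illumina NextSeq500 sequencing. Binding signal is the quotient of each hexamer's read frequency for a factor and its frequency for the tag-only sample.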

Test [2] concerns the target ETV5 (Homo sapiens, UniProt P41161 1-510). The settings on record: protein: recombinant; tags: N-terminal GST; dsDNA, one strand shown. The gist of the method: as §1
Test [3] concerns the target HSF1 (Homo sapiens, UniProt Q00613 1-529). The settings on record: protein: recombinant; tags: N-terminal GST; chain copies: 3; dsDNA, one strand shown. The gist of the method:
as §1

The target of test [4] is T2, SPIC (Homo sapiens, UniProt Q8N5J4 1-248).
T2 sequence: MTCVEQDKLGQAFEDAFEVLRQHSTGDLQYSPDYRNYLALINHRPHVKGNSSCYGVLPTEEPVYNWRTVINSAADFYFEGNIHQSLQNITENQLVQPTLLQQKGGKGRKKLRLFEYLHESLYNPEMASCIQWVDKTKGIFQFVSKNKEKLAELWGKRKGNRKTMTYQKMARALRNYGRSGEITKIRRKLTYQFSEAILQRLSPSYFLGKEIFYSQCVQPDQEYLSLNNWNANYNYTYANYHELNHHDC
The settings on record: protein: recombinant; tags: N-terminal GST; dsDNA, one strand shown. The gist of the method: as §1

Test [5] concerns the target ELF4 (Homo sapiens, UniProt Q99607 1-663). The following applies: protein: recombinant; tags: N-terminal GST; dsDNA, one strand shown. The gist of the method: as §1
Test [6] deals with T3, ELK4 (Homo sapiens, UniProt P28324-2 1-405).
T3 sequence: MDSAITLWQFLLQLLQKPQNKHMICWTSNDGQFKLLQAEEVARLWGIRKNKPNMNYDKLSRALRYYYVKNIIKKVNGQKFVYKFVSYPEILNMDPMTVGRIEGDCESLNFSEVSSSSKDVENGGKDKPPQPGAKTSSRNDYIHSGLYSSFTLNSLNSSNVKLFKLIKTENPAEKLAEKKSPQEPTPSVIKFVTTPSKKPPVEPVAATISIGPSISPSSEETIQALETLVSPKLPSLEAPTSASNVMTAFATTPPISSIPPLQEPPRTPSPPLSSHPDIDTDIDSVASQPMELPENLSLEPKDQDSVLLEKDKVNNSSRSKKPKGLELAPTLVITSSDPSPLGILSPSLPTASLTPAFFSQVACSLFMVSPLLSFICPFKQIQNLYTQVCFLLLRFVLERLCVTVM
The settings on record: protein: recombinant; tags: N-terminal GST; dsDNA, one strand shown. The gist of the method:
as §1

Test [7] concerns the target T4, ETV2 (Homo sapiens, UniProt O00321 1-342).
T4 sequence: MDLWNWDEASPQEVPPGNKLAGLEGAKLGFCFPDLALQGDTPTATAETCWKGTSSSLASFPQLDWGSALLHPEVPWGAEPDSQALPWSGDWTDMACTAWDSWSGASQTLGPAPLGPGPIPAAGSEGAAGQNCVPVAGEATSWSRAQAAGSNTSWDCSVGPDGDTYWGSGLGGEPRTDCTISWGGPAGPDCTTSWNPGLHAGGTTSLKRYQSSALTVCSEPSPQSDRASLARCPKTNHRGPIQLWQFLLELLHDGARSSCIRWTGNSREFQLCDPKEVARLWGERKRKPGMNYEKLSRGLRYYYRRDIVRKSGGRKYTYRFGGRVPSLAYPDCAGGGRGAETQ
The following applies: protein: recombinant; tags: N-terminal GST; dsDNA, one strand shown. The gist of the method:
as §1

In test [8] the target is T5, ELF3 (Homo sapiens, UniProt P78545 1-371).
T5 sequence: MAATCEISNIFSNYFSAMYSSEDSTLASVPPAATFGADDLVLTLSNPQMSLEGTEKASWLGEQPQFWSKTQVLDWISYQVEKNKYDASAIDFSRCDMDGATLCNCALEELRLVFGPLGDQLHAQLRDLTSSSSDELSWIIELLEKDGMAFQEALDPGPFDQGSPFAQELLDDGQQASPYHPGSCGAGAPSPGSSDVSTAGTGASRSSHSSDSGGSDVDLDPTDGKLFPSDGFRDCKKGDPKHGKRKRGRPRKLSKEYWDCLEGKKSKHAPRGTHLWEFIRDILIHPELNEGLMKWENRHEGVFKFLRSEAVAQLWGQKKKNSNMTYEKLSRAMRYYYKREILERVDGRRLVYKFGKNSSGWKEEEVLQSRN
The settings on record: protein: recombinant; tags: N-terminal GST; dsDNA, one strand shown. The gist of the method:
as §1

In test [9] the target is CRX (Homo sapiens, UniProt O43186 1-299). The settings on record: protein: recombinant; tags: N-terminal GST; dsDNA, one strand shown. The gist of the method: as §1
Test [10] has as its target ETV1 (Homo sapiens, UniProt P50549 1-477). The following applies: protein: recombinant; tags: N-terminal GST; dsDNA, one strand shown. The gist of the method:
as §1

For test [11], the target named is T6, ERF (Homo sapiens, UniProt P50548 1-548).
T6 sequence: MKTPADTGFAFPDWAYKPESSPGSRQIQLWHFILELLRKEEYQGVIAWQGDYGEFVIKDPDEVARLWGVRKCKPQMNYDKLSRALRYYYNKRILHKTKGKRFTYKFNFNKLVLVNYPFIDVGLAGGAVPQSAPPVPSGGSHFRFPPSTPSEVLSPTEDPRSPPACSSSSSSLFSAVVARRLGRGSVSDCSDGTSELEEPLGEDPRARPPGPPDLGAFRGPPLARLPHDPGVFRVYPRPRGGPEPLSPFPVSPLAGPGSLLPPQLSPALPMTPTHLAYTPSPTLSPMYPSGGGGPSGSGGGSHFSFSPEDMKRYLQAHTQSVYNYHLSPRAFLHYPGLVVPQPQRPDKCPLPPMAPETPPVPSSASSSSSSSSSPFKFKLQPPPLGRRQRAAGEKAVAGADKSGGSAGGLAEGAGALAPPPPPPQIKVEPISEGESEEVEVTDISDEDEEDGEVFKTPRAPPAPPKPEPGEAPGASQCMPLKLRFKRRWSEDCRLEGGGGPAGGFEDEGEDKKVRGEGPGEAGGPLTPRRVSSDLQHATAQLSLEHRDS
The following applies: protein: recombinant; tags: N-terminal GST; dsDNA, one strand shown. The gist of the method: as §1

The target in test [12] is T7, ETV3L (Homo sapiens, UniProt Q6ZN32 1-361).
T7 sequence: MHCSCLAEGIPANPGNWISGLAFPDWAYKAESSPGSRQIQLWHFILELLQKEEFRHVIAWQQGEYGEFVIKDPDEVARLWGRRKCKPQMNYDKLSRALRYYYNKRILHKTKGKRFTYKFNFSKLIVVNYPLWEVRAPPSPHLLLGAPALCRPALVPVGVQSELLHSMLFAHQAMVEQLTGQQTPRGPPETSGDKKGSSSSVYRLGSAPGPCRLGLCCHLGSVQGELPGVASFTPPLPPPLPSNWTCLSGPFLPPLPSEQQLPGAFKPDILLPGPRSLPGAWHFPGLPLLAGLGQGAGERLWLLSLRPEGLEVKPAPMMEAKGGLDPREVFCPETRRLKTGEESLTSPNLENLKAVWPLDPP
The settings on record: protein: recombinant; tags: N-terminal GST; dsDNA, one strand shown. The gist of the method:
as §1

The target of test [13] is T8, ETS2 (Homo sapiens, UniProt P15036 1-469).
T8 sequence: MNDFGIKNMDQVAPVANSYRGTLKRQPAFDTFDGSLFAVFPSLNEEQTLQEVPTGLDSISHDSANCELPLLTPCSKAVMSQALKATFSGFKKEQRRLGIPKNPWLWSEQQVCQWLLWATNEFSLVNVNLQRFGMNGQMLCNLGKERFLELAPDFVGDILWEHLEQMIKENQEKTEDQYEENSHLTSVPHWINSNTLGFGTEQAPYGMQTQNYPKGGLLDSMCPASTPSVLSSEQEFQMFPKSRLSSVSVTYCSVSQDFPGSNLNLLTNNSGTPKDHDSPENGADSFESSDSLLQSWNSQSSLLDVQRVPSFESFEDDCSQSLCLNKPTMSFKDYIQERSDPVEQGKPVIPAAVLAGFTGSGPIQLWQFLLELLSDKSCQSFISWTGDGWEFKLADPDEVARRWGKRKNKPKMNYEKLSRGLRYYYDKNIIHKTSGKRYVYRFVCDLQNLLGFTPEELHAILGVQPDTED
The settings on record: protein: recombinant; tags: N-terminal GST; dsDNA, one strand shown. The gist of the method:
as §1

Test [14] addresses T9, SPDEF (Homo sapiens, UniProt O95238 1-335).
T9 sequence: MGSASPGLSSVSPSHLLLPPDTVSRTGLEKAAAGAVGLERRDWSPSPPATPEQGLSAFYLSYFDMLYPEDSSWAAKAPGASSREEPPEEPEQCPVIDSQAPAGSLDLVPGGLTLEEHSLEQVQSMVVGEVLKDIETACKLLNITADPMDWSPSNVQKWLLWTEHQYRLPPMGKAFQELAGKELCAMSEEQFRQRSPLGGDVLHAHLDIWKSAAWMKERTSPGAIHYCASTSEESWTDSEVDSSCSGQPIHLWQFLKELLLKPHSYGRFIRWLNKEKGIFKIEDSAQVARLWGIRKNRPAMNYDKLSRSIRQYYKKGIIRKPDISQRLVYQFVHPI
The settings on record: protein: recombinant; tags: N-terminal GST; dsDNA, one strand shown. The gist of the method:
as §1

Test [15] deals with T10, ETV7 (Homo sapiens, UniProt Q9Y603 1-341).
T10 sequence: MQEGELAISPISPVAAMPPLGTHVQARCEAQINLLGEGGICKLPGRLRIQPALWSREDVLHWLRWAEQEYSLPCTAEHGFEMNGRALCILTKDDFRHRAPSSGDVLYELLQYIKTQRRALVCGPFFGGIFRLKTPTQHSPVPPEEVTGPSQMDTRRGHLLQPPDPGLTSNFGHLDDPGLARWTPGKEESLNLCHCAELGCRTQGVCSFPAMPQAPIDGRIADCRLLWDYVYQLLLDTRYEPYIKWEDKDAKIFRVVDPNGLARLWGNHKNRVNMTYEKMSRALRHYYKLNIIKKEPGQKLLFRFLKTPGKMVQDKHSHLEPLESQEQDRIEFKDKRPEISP
The following applies: protein: recombinant; tags: N-terminal GST; dsDNA, one strand shown. The gist of the method:
as §1

Test [16] concerns the target T11, ELF5 (Homo sapiens, UniProt Q9UKW6-2 1-255).
T11 sequence: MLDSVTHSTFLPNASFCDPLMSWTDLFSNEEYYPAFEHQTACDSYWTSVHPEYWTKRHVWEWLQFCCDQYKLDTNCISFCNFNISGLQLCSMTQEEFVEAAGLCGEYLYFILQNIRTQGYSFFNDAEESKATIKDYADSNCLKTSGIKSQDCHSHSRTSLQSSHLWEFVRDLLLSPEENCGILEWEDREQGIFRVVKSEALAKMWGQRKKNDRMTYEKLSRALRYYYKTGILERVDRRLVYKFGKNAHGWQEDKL
The following applies: protein: recombinant; tags: N-terminal GST; dsDNA, one strand shown. The gist of the method:
as §1

The target in test [17] is T12, ETV3 (Homo sapiens, UniProt P41162-2 1-143).
T12 sequence: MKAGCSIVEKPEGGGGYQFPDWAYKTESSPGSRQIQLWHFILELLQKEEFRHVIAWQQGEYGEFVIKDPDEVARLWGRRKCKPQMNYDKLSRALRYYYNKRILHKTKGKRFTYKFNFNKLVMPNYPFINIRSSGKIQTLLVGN
The following applies: protein: recombinant; tags: N-terminal GST; dsDNA, one strand shown. The gist of the method: as §1

Test [18] concerns the target ETV6 (Homo sapiens, UniProt P41212 1-452). The following applies: protein: recombinant; tags: N-terminal GST; dsDNA, one strand shown. The gist of the method: as §1

Chain of CRX (O43186 whole entry): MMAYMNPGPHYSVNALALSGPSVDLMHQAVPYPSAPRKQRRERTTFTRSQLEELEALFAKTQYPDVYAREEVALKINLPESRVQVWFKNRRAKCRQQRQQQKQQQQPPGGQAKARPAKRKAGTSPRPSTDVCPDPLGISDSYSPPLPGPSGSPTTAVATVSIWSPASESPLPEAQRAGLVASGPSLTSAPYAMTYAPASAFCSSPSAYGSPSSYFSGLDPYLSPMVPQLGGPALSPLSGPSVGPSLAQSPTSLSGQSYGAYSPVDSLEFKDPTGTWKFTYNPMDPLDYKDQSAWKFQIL
Chain of ELF4 (Q99607 whole entry): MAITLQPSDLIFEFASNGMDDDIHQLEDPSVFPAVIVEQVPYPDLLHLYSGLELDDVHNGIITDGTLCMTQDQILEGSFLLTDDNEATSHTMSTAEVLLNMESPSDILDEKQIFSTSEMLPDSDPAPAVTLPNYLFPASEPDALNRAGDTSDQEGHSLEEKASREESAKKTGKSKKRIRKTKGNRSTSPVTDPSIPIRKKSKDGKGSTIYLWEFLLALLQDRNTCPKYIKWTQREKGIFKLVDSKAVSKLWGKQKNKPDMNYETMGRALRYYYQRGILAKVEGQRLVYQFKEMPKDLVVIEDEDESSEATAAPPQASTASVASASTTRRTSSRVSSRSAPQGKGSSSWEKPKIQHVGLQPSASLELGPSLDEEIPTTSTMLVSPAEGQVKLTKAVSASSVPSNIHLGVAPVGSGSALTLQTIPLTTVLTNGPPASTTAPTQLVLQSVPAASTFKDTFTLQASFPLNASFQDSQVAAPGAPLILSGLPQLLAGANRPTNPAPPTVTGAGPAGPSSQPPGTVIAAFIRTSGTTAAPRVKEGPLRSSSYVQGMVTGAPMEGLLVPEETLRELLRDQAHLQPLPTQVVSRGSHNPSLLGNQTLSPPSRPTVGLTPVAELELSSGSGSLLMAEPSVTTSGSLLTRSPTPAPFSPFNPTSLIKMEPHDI
Chain of ETV5 (P41161 whole entry): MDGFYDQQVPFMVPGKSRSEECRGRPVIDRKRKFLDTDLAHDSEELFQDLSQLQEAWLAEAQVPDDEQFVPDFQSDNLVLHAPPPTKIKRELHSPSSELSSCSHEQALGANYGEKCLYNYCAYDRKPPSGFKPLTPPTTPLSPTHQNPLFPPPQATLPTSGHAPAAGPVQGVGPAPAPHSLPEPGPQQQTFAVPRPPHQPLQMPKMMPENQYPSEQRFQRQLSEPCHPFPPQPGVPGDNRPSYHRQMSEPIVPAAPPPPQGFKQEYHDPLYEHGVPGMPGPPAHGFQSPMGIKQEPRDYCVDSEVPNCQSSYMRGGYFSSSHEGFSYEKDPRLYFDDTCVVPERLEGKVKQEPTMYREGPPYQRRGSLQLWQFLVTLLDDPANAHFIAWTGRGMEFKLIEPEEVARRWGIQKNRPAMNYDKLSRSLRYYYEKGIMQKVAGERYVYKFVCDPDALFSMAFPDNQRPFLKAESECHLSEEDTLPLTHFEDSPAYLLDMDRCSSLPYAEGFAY
Chain of HSF1 (Q00613 whole entry): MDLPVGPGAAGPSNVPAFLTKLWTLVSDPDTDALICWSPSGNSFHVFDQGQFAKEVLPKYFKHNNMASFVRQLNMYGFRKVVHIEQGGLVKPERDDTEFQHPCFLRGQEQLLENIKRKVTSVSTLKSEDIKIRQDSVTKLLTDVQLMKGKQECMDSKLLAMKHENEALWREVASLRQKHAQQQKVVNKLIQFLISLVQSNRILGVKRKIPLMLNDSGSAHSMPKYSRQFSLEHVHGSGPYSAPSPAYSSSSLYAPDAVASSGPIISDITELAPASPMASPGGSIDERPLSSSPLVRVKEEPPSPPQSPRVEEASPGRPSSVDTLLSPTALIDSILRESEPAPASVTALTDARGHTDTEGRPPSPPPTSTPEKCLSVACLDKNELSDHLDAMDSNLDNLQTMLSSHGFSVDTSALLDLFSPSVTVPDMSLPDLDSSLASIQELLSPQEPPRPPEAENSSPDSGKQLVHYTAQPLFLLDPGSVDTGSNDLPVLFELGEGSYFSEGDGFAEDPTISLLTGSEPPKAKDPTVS
Chain of ETV6 (P41212 whole entry): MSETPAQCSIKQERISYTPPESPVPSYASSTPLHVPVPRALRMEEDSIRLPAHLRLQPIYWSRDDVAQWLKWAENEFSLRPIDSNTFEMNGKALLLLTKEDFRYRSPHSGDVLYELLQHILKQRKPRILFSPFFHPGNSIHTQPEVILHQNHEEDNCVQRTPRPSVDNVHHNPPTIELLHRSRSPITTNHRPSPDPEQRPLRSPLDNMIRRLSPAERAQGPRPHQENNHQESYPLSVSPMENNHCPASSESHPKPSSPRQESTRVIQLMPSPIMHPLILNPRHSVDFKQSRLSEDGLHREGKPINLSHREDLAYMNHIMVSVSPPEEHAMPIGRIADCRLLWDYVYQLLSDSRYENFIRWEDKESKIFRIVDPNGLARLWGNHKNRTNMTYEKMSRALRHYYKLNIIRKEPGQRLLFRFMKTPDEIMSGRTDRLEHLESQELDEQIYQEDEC
Chain of ETV1 (P50549 whole entry): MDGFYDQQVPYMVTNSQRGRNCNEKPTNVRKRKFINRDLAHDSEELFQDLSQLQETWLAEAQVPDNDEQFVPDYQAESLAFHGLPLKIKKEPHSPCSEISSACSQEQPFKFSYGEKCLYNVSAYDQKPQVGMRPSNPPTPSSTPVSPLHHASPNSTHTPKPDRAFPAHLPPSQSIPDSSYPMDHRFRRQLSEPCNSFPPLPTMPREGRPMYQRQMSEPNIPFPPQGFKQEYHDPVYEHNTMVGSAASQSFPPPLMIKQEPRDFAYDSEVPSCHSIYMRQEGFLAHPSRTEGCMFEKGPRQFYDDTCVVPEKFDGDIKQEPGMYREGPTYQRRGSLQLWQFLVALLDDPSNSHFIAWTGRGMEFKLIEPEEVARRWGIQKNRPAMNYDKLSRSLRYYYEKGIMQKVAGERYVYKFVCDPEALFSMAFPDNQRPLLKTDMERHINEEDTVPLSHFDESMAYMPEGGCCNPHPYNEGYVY

Regarding GTTTCC, the binding signal in [1] was 3.32 fold enrichment (6-mer frequency, TF over GST control); in test [2], 3.01 fold enrichment (6-mer frequency, TF over GST control); in test [3], 1.42 fold enrichment (6-mer frequency, TF over GST control); in test [4], 2.6 fold enrichment (6-mer frequency, TF over GST control); in test [5], 2.56 fold enrichment (6-mer frequency, TF over GST control); in test [6], 2.16 fold enrichment (6-mer frequency, TF over GST control). Further, the binding signal in [7] was 2.42 fold enrichment (6-mer frequency, TF over GST control); in test [8], 2.55 fold enrichment (6-mer frequency, TF over GST control); in test [9], 1.08 fold enrichment (6-mer frequency, TF over GST control); in test [10], 2.65 fold enrichment (6-mer frequency, TF over GST control); in [11], 2.49 fold enrichment (6-mer frequency, TF over GST control); in test [12], 2.7 fold enrichment (6-mer frequency, TF over GST control). The binding signal in test [13] is 2.82 fold enrichment (6-mer frequency, TF over GST control); in test [14], 2.75 fold enrichment (6-mer frequency, TF over GST control); in test [15], 2.86 fold enrichment (6-mer frequency, TF over GST control); in [16] it was 3.9 fold enrichment (6-mer frequency, TF over GST control); in test [17], 3.01 fold enrichment (6-mer frequency, TF over GST control); in test [18], 3.24 fold enrichment (6-mer frequency, TF over GST control).

The values above are taken from article PMC7862700, “An all-to-all approach to the identification of sequence-specific readers for epigenetic DNA modifications on cytosine”.
